# Laboratory results taken from PubChem BioAssay (EPA / NIEHS).
# Several values for one entry are separate records, joined by “and”; a condition that tells them apart may be missing. Equal entries are not always repeated. Inconclusive results are not listed. Where a structure was tested more than once in an assay, its records may differ in their call. Activity calls are given as the source filed them. Rule for the calls, unless noted: active = hit-call score of the fitted dose curve at least 0.9, where 1 is the maximum; inactive = score below 0.9.
# Columns and labels:
# [1] = BSK_3C_TissueFactor: BioMAP Diversity Plus: 3C Assay for Tissue Factor Biomarker Activity (AID 2282997); conditions: BioMAP 3C HUVEC, tissue factor biomarker readout; actives raise or lower the signal
# Procedure, shortened: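 After a 24 h chemical exposure of primary human umbilical vein endothelial cells, Tissue Factor levels were quantified by ELISA.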
# [2] = BSK_3C_VCAM1: BioMAP Diversity Plus: 3C Assay for Vascular cell adhesion molecule 1 (VCAM1) Biomarker Activity (AID 2282999); conditions: BioMAP 3C HUVEC, VCAM1 ELISA, cytokine-stimulated; actives raise or lower the signal
# Procedure, shortened: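 Vascular primary endothelium (human umbilical vein) was exposed to chemicals and assayed 24 h later. VCAM-1 levels came from ELISA, with DMSO serving as baseline for bidirectional fitting.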
# [3] = BSK_3C_Proliferation: Cell Proliferation Assessment in the BioMAP Diversity Plus: 3C Assay (AID 2283006); conditions: primary human endothelial cells (HUVEC);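 for AC50: potency may reflect either rise or fall in cell number versus DMSO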
# Procedure, shortened: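 HUVEC, sub-confluent; 48 h chemical exposure; 10% TCA fix, 0.1% SRB stain, A560 total protein. Gain or loss of signal fitted both directions vs DMSO control.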
# [4] = read-out: E-selectin (Homo sapiens) (UniProt P16581); assay: BSK_3C_Eselectin: BioMAP Diversity Plus: 3C Assay for Eselectin Biomarker Activity (AID 2283015); conditions: primary human endothelial cells (HUVEC); actives raise or lower the signal;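 for outcome: cell surface E-selectin protein quantified by ELISA 24 h after dosing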
# Procedure, shortened: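 ELISA read-out of E-selectin on endothelial monolayers after 24 h chemical treatment. Human umbilical vein primary cells served as the system, with DMSO defining baseline activity for bidirectional fitting.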
# [5] = read-out: Interleukin-1 alpha (IL1a), IL1A (gene 3552); assay: BSK_BE3C_IL1a: BioMAP Diversity Plus: BE3C Assay for Interleukin-1 alpha (IL1a) Biomarker Activity (AID 2283016); conditions: primary human bronchial epithelial cells; actives raise or lower the signal
# Procedure, shortened: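 ELISA read-out of IL-1a from human lung bronchial epithelial primary cells, 24 h post-dose. Gain or loss of signal fitted relative to DMSO negative control.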
# [6] = read-out: Monocyte Chemoattractant Protein-1 (MCP1), CCL2 (gene 6347); assay: BSK_3C_MCP1: BioMAP Diversity Plus: 3C Assay for Monocyte Chemoattractant Protein-1 (MCP1) Biomarker Activity (AID 2283017); conditions: primary human endothelial cells (HUVEC); actives raise or lower the signal
# Procedure, shortened: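 ELISA read-out of MCP-1 from human umbilical vein endothelial cell cultures harvested 24 h post-dosing. Gain or loss of signal was fitted relative to DMSO.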
# [7] = read-out: Interleukin-8 (IL8), CXCL8 (gene 3576); assay: BSK_3C_IL8: BioMAP Diversity Plus: 3C Assay for Interleukin-8 (IL8) Biomarker Activity (AID 2283020); conditions: primary human endothelial cells (HUVEC); actives raise or lower the signal
# Procedure, shortened: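 HUVEC, 3C stimulation; 24 h compound exposure; IL-8 read by ELISA; gain or loss of signal fitted relative to DMSO control.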
# [8] = BSK_3C_SRB: Viability Assessment in the BioMAP Diversity Plus: 3C Assay (AID 2283023); conditions: primary human endothelial cells (HUVEC);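 note: fitted both ways against DMSO so a hit may be signal rise or drop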
# Procedure, shortened: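 Absorbance at 560 nm of sulforhodamine B-stained (0.1%) total protein served as a cytotoxicity readout in human umbilical vein endothelial cells, 24 h after chemical treatment. Signal was fitted bidirectionally relative to DMSO.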
# [9] = read-out: Matrix Metallopeptidase 1 (MMP1), MMP1 (gene 4312); assay: BSK_BE3C_MMP1: BioMAP Diversity Plus: BE3C Assay for Matrix Metallopeptidase 1 (MMP1) Biomarker Activity (AID 2283024); conditions: primary human bronchial epithelial cells; actives raise or lower the signal
# Procedure, shortened: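 ELISA read-out of MMP1 in human lung bronchial epithelial primary cultures, 24 h post-dose; bidirectional curve fit vs DMSO baseline, gain or loss of signal scored.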
# [10] = read-out: Pselectin, SELP (gene 6403); assay: BSK_4H_Pselectin: BioMAP Diversity Plus: 4H Assay for Pselectin Biomarker Activity (AID 2283026); conditions: primary human endothelial cells (HUVEC); actives raise or lower the signal
# Procedure, shortened: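 HUVEC, 24 h chemical exposure; P-selectin read by ELISA. Bidirectional curve fit vs DMSO baseline; gain or loss of signal scored.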
# [11] = BSK_4H_SRB: Viability Assessment in the BioMAP Diversity Plus: 4H Assay (AID 2283027); conditions: primary human endothelial cells (HUVEC);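 note: cells exposed to compound for 24 h before staining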;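 for AC50: curves fitted both ways versus DMSO so AC50 may be loss or gain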
# Procedure, shortened: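 Cytotoxicity readout: sulforhodamine B (0.1%) staining of total protein after 10% TCA fixation, measured at 560 nm in human umbilical vein endothelium at 24 h. DMSO set the baseline; fitting was bidirectional.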
# [12] = read-out: Collagen III, COL3A1 (gene 1281); assay: BSK_hDFCGF_CollagenIII: BioMAP Diversity Plus: hDFCGF Assay for Collagen III Biomarker Activity (AID 2283056); conditions: primary human foreskin fibroblasts; actives raise or lower the signal
# Procedure, shortened: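 ELISA read-out of collagen III from human skin fibroblast cultures sampled 24 h post-dosing. Values were derived by bidirectional fitting relative to the DMSO vehicle control.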
# [13] = read-out: Macrophage colony-stimulating factor (MCSF), CSF1 (gene 1435); assay: BSK_hDFCGF_MCSF: BioMAP Diversity Plus: hDFCGF Assay for Macrophage colony-stimulating factor (MCSF) Biomarker Activity (AID 2283060); conditions: primary human foreskin fibroblasts; actives raise or lower the signal
# Procedure, shortened: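 Primary human foreskin fibroblasts dosed with chemical; 24 h later, M-CSF quantified by ELISA; curves fitted in both directions vs DMSO negative control.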
# [14] = read-out: Interleukin-1 alpha (IL1a), IL1A (gene 3552); assay: BSK_KF3CT_IL1a: BioMAP Diversity Plus: KF3CT Assay for Interleukin-1 alpha (IL1a) Biomarker Activity (AID 2283070); conditions: primary human keratinocytes with fibroblasts; actives raise or lower the signal
# Procedure, shortened: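 Readout is IL-1a level by ELISA, compared bidirectionally with DMSO as baseline. Cells: human keratinocytes co-cultured with foreskin fibroblasts, harvested 24 h post-dose.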
# [15] = read-out: Matrix Metallopeptidase 9 (MMP9), MMP9 (gene 4318); assay: BSK_KF3CT_MMP9: BioMAP Diversity Plus: KF3CT Assay for Matrix Metallopeptidase 9 (MMP9) Biomarker Activity (AID 2283074); conditions: primary human keratinocytes with fibroblasts; actives raise or lower the signal;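 for AC50: MMP9 protein level quantified by ELISA in the co-culture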
# Procedure, shortened: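 Values come from bidirectional fitting relative to DMSO of MMP-9 levels, which were measured by ELISA. Measurements were taken 24 h after chemical dosing of a keratinocyte and foreskin fibroblast co-culture.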
# [16] = read-out: Interleukin-1 alpha (IL1a), IL1A (gene 3552); assay: BSK_LPS_IL1a: BioMAP Diversity Plus: LPS Assay for Interleukin-1 alpha (IL1a) Biomarker Activity (AID 2283080); conditions: primary human HUVEC with PBMC; actives raise or lower the signal
# Procedure, shortened: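 ELISA read-out of IL-1 alpha from a human primary vascular co-culture (endothelium plus PBMC) under LPS, sampled 24 hours post-dosing. Activity was fitted in both directions relative to DMSO controls.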
# [17] = BSK_LPS_PGE2: BioMAP Diversity Plus: LPS Assay for Prostaglandin E2 (PGE2) Biomarker Activity (AID 2283082); conditions: primary human HUVEC with PBMC; actives raise or lower the signal;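 for AC50: secreted prostaglandin E2 measured by ELISA in LPS-stimulated co-culture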
# Procedure, shortened: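 ELISA read-out of PGE2 from human umbilical vein endothelial cells co-cultured with peripheral blood mononuclear cells under LPS, 24 h post-dose. Gain or loss of signal scored relative to DMSO baseline.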
# [18] = read-out: Tumor necrosis factor (Homo sapiens) (UniProt P01375); assay: BSK_LPS_TNFa: BioMAP Diversity Plus: LPS Assay for Tumour Necrosis Factor alpha (TNFa) Biomarker Activity (AID 2283085); conditions: primary human HUVEC with PBMC; actives raise or lower the signal;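 for AC50: TNFa protein level quantified by ELISA in the co-culture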
# Procedure, shortened: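 HUVEC/PBMC co-culture, LPS-stimulated; 24 h post-dose; TNFa by ELISA; gain or loss of signal fitted bidirectionally vs DMSO baseline.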
# [19] = BSK_SAg_PBMCCytotoxicity: PBMC Cytotoxicity Assessment in the BioMAP Diversity Plus: SAg Assay (AID 2283093); conditions: primary human HUVEC with PBMC;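 note: PBMC viability measured as Alamar Blue reduction fluorescence at 546/580 nm; fitted both ways against DMSO so a hit may be loss or gain of signal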;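 for AC50: PBMC superantigen activated with SEB plus TSST-1 one hour after compound addition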
# Procedure, shortened: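 Alamar Blue reduction (6 h, 546/580 nm) reports PBMC cytotoxicity after 90 h superantigen activation (SEB, TSST-1; 20 ng/mL final each) with 1 h compound pre-treatment. Gain or loss of signal fitted versus DMSO.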
# [20] = biological target: Estrogen receptor beta (Homo sapiens) (UniProt Q92731); assay: OT_ER_ERbERb_0480: Odyssey Thera (OT) 8-hour HEK293T Protein-Complementation Assay for Estrogen Receptor-beta/-beta Homodimer (AID 2283357; active = hit-call score of the fitted dose curve at least 0.9, where 1 is the maximum;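 note: active means signal gain over DMSO baseline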)
# Chain of Estrogen receptor beta (Homo sapiens) (Q92731 whole entry, looked up, the tested form may be a part): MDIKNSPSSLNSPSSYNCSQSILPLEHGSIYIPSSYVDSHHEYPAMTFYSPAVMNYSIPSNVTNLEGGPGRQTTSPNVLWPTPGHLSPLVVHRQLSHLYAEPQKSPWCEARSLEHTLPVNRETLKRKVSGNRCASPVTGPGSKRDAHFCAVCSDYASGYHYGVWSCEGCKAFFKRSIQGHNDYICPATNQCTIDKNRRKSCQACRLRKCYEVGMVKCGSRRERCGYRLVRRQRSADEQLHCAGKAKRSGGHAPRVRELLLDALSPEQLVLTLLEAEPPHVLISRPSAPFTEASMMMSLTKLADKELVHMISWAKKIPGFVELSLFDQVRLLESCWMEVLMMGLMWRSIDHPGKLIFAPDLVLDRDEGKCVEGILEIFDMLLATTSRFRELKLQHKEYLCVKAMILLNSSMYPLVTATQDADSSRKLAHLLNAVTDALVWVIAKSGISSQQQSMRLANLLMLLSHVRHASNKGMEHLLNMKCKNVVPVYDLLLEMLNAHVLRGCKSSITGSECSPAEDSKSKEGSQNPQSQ
# Procedure, shortened: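 Fluorescence gain from complemented reporter fragments on ER-beta LBD homodimer in HEK293T was quantified against DMSO controls after 8 h treatment, fixation in 4% formaldehyde and Draq5 staining.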
# Chain of Tumor necrosis factor (Homo sapiens) (P01375 whole entry, looked up): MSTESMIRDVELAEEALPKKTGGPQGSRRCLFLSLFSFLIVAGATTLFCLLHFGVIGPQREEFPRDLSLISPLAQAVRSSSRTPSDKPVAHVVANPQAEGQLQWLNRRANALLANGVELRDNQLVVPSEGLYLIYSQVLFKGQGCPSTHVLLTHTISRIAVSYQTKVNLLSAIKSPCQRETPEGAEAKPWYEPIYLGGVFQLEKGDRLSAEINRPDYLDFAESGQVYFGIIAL
# Chain of E-selectin (Homo sapiens) (P16581 whole entry, looked up): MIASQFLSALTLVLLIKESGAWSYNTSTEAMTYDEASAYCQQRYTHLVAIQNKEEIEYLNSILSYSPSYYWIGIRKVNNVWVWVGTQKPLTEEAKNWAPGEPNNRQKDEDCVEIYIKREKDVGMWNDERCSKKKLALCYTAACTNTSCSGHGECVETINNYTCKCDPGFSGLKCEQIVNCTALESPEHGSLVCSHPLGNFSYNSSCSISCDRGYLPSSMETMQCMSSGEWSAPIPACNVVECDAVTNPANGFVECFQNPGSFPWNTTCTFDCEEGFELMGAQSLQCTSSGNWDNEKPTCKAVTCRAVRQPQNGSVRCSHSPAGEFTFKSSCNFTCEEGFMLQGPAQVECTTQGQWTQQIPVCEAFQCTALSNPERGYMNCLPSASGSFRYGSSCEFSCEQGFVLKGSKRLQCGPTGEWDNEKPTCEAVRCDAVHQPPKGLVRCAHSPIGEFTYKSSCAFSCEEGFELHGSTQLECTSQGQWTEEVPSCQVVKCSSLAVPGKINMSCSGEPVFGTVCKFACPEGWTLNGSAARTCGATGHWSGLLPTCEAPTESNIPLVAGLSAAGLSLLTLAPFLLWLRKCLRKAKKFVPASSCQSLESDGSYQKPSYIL
structure (smiles),measurement,setting,value
Oc1ccc(C2(c3ccc(O)cc3)c3ccccc3-c3ccccc32)cc1,AC50,[1],12.7 µM (active) and 12.5 µM (active)
same,AC50,[2],15.6 µM (active) and 14 µM (active)
same,AC50,[3],6.04 µM (active) and 6.12 µM (active)
same,AC50,[4],18.1 µM (active) and 23.5 µM (active)
same,AC50,[5],5.35 µM (active) and 5.31 µM (active)
same,AC50,[6],13.2 µM (active) and 12 µM (active)
same,AC50,[7],17.2 µM (active) and 20 µM (active)
same,AC50,[8],6.97 µM (active) and 8.38 µM (active)
same,outcome,[9],inactive
same,AC50,[10],3.01 µM (active) and 5.41 µM (active)
same,AC50,[11],11.9 µM (active)
same,AC50,[12],2.68 µM (active) and 2.27 µM (active)
same,AC50,[13],2.26 µM (active) and 2.51 µM (active)
same,AC50,[14],8.68 µM (active) and 6.35 µM (active)
same,AC50,[15],5.39 µM (active) and 5.41 µM (active)
same,AC50,[16],32.7 µM (active)
same,outcome,[16],inactive
same,AC50,[17],11.8 µM (active)
same,outcome,[17],inactive
same,AC50,[18],30.9 µM (active) and 36.3 µM (active)
same,AC50,[19],12.1 µM (active) and 12.3 µM (active)
CCCCCCCCCCCCCCCC[N+](C)(C)C,outcome,[20],inactive
CCC(C)c1cc([N+](=O)[O-])cc([N+](=O)[O-])c1OC(=O)C=C(C)C (stereo not given),AC50,[1],9.89 µM (active)
same,AC50,[2],20 µM (active)
same,AC50,[3],11.2 µM (active)
same,AC50,[4],14.4 µM (active)
same,AC50,[5],20.9 µM (active)
same,AC50,[6],12.8 µM (active)
same,AC50,[7],6.41 nM (active)
same,AC50,[8],12.9 µM (active)
same,AC50,[9],34.2 µM (active)
same,AC50,[10],7.89 µM (active)
same,AC50,[11],20 µM (active)
same,AC50,[12],5.31 µM (active)
same,AC50,[13],6.13 µM (active)
same,AC50,[14],22.8 µM (active)
same,AC50,[15],14.8 µM (active)
same,AC50,[16],20 µM (active)
same,AC50,[17],5.41 µM (active)
same,AC50,[18],34.5 µM (active)
same,AC50,[19],28.2 µM (active)
CCCC=NO,outcome,[20],inactive
O=C1Nc2ccc(Cl)cc2C(c2ccccc2)=NC1O (stereo not given),outcome,[20],inactive
Cc1ccc(OP(=O)(Oc2ccc(C)cc2)Oc2ccc(C)cc2)cc1 (tested in a mixture with another compound),outcome,[1],inactive
same,outcome,[2],inactive
same,AC50,[3],7.47 µM (active)
same,outcome,[4],inactive
same,outcome,[5],inactive
same,AC50,[6],20 µM (active)
same,outcome,[7],inactive
same,AC50,[8],9.68 µM (active)
same,AC50,[9],3.35 µM (active)
same,outcome,[10],inactive
same,outcome,[11],inactive
same,AC50,[12],12.9 µM (active)
same,AC50,[13],20 µM (active)
same,outcome,[14],inactive
same,AC50,[15],13.6 µM (active)
same,AC50,[16],4.74 µM (active)
same,outcome,[17],inactive
same,outcome,[18],inactive
same,outcome,[19],inactive
COc1cc(OC)nc(Oc2cccc(Oc3nc(OC)cc(OC)n3)c2C(=O)O)n1,outcome,[20],inactive
N#CCCCCC#N,outcome,[1],inactive
same,outcome,[2],inactive
same,outcome,[3],inactive
same,outcome,[4],inactive
same,outcome,[5],inactive
same,outcome,[6],inactive
same,outcome,[7],inactive
same,outcome,[8],inactive
same,outcome,[9],inactive
same,outcome,[10],inactive
same,outcome,[11],inactive
same,outcome,[12],inactive
same,outcome,[13],inactive
same,outcome,[14],inactive
same,outcome,[15],inactive
same,outcome,[16],inactive
same,outcome,[17],inactive
same,outcome,[18],inactive
same,outcome,[19],inactive
CN(C)N,outcome,[20],inactive
CC(C)(O)C#N,outcome,[20],inactive
CCOP(O)OCC,outcome,[20],inactive
